PubChem BioAssay AID720700 (The Scripps Research Institute Molecular Screening Center, 2013)
Out of some 370,000 compounds screened, about 3,100 (0.84%) were called active. For the sample, actives were picked, then their nearest neighbours and some compounds at random. Values without a mark were called inactive. Cut-off read from the data, not from the text of the source: active = inhibition above about 9.5%; inactive = the rest.

Each molecule was assayed against 1-phosphatidylinositol 4,5-bisphosphate phosphodiesterase gamma-1 (Homo sapiens) (UniProt P19174) (assay: blockers of human PLCG1 activity – biochemical, fluorescence, purified enzyme, primary screen (AID 720700)). Conditions: purified PLC-gamma1, fluorogenic substrate, at 12.2 µM, stronger effect = higher value.
Chain of 1-phosphatidylinositol 4,5-bisphosphate phosphodiesterase gamma-1 (Homo sapiens) (P19174 whole entry, looked up): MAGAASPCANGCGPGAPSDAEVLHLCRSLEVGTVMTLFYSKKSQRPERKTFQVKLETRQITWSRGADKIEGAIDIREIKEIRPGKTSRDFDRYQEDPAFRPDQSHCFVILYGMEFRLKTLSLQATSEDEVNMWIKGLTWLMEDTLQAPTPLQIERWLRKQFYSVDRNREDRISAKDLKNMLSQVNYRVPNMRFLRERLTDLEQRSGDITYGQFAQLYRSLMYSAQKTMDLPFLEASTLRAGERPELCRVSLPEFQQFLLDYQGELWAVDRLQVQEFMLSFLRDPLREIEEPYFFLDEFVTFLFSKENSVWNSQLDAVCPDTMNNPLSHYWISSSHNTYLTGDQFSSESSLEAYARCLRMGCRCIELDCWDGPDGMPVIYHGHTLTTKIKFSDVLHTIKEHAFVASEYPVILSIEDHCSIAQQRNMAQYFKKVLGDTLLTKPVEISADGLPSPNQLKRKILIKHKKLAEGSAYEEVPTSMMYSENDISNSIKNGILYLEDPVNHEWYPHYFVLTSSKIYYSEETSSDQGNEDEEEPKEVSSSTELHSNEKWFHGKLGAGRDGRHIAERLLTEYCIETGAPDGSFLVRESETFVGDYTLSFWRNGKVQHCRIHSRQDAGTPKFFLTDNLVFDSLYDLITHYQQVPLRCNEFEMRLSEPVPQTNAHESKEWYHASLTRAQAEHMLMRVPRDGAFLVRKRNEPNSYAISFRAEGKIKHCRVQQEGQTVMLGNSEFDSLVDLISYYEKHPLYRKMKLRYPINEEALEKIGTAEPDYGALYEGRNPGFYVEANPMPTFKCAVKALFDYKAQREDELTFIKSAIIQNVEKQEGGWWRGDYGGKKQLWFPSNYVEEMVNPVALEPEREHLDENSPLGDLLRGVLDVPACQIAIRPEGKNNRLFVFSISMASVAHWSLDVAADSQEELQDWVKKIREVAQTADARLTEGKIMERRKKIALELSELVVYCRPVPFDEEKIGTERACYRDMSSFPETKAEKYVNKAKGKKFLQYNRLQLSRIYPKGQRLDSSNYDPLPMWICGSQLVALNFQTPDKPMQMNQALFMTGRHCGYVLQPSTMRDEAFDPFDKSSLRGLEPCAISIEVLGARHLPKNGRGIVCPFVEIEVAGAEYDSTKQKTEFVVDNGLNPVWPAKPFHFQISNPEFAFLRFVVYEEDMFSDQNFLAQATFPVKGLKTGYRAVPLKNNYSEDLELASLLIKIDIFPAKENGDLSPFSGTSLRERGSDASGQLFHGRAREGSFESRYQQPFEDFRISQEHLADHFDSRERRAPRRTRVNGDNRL
In the case of `CC(C)Oc1ccc(CC(=O)NNC(=S)Nc2ccc(Br)cc2)cc1`, the inhibition is reported as 9.8% (active).
With `O=C(CN1CCN(C2CCCCC2)CC1)Nc1ccccc1N1CCCCC1` the inhibition was 10.2% (active).
In the case of `COC(=O)c1cccc(Cn2ccc3ccc(-c4ccc5ccn(C(=O)C6CCCCC6)c5c4)cc32)c1`, the inhibition is reported as -51.3%.
In the case of `Cc1cc(C)cc(NS(=O)(=O)c2ccc(Oc3ncc(C(F)(F)F)cc3Cl)cc2)c1`, the inhibition is reported as -1.75%.
Molecule `Oc1oc(-c2ccccc2Br)nc1/C=N/c1ccccn1` has an inhibition of -17.6%.
`O=C1[C@H]2[C@@H](c3ccc(Cl)cc3)N3C(=O)N(c4cccc(F)c4)C(=O)[C@@]3(Cc3ccccc3)[C@H]2C(=O)N1C1CCCCC1` showed an inhibition of -2.34%.
For `Cc1cc(NC(=O)c2ccccc2C)no1`, the inhibition was 3.09%.
`Fc1ccc(OCc2nn3c(Cn4nnc5ccccc54)nnc3s2)cc1` was tested, and the inhibition was -2.02%.
`COc1ccc([C@H]2OC(=O)C[C@H]2C(=O)N2CCN(c3ccccc3F)CC2)cc1OC` gave an inhibition of 0.67%.
`COc1ccccc1C(=O)N/C(=C/c1ccc2c(c1)OCO2)C(=O)Nc1cccc(C(=O)O)c1` gave an inhibition of -3.19%.
`COc1ccc2c(c1)CN1CN(CCc3ccccc3)S(=O)(=O)CC21` (stereo unspecified) showed an inhibition of -10.3%.
`C[C@@H]1ON(C)[C@H]2C[C@H]3c4[nH]c5cccc(-c6ccc7c(c6)OCO7)c5c4CCN3C[C@@H]12` was tested, and the inhibition was -51.7%.
For `CC(=O)N1CCc2cc(S(=O)(=O)NCCC(=O)N3CCCC3)ccc21`, the inhibition was 1.19%.
In the case of `COc1ccc(NC(=O)N2CCCC2C(=O)NCc2ccccc2Cl)cc1` (stereo unspecified), the inhibition is reported as -0.63%.
With `CN(C)S(=O)(=O)c1cccc(NC(=O)COC(=O)c2cc(=O)[nH]c(=O)[nH]2)c1` the inhibition was 5.81%.
`O=C(Nc1nc2ccc(Cl)cc2s1)c1cc(-c2ccc(Cl)cc2)nc2ccccc12` was tested, and the inhibition was 6.56%.
In the case of `COc1ccc(CCC(=O)OCC(=O)Nc2ccc(C)c(S(=O)(=O)N(C)C)c2)cc1`, the inhibition is reported as -0.79%.
`O=C(CN1CCN(S(=O)(=O)c2ccc(F)cc2)CC1)NC1CC1` gave an inhibition of -1.88%.
Work on `Cc1[nH]c(C)c(S(=O)(=O)N2CCN(c3cccc(C(F)(F)F)c3)CC2)c1C(=O)N1CCCC1` yielded an inhibition of 0.67%.
For `CC(c1c[nH]c2ccccc12)c1c(-c2ccccc2)n(C)c2ccccc12` (stereo unspecified), the inhibition was -4.35%.
With `CCN(CC)Cc1cc(C(C)=O)ccc1O` the inhibition was 3.56%.
`CCOc1ccc(S(=O)(=O)NCCC(=O)NCC2CCCO2)cc1` (stereo unspecified) gave an inhibition of 2.41%.
For `COc1ccccc1C(=O)N1CCNC(=O)C1CC(=O)Nc1ccc(Cl)cc1` (stereo unspecified), the inhibition was 7.83%.
`COC(=O)[C@]12C[C@H](CC(=O)N3CCOCC3)C(=O)N(Cc3ccc(Cl)cc3Cl)C1=C[C@H](C(C)C)O[C@@H]2C1CC1` was tested, and the inhibition was -1.21%.
For `Cc1ccc(-n2ncc3c2CC(C)(C)CC3NC(=O)CCc2cnn(C)c2)cc1` (stereo unspecified), the inhibition was 13.8% (active).
`Cc1cc(O)c(NC(=O)c2ccc(C)c([N+](=O)[O-])c2)cc1C` gave an inhibition of 4.76%.
`COC(CNC(=O)[C@H](Cc1ccccc1)NC1(C(=O)NC2CCCCC2)CCCCC1)OC` showed an inhibition of 0.41%.
`O=C(COc1ccc([N+](=O)[O-])cc1Cl)Nn1cnnc1` showed an inhibition of 2.5%.
Molecule `Cc1c(C(C)c2ccccc2O)[nH]c2ccccc12` (stereo unspecified) has an inhibition of -4.04%.
`CCCCNC(=O)C[C@H]1C[C@@]2(C(=O)OC)C(=C[C@H](COCc3ccccc3)O[C@@H]2C)N(Cc2ccc(Cl)cc2Cl)C1=O` gave an inhibition of 2.69%.
For `CNC(=O)n1ccc(C(=O)N2CCCCC2)n1`, the inhibition was 9.53% (active).
Work on `COC(=O)[C@]1(C#N)CC(=O)N(CC2CCCCC2)[C@@H]1c1ccccc1` yielded an inhibition of 8.67%.
In the case of `CCOc1ccccc1C1CC(c2cccc(NS(C)(=O)=O)c2)=NN1C(=O)c1ccccc1` (stereo unspecified), the inhibition is reported as 9.81% (active).
`NC1=CC(=O)C(=O)c2cccnc21` was tested, and the inhibition was 11.2% (active).
In the case of `COc1ccc(CN2C/C(=C/c3ccccc3)N3C(=O)C[C@@H](c4ccccc4)N=C23)c(OC)c1`, the inhibition is reported as -7.12%.
For `CCOC(=O)[C@]12CCCC3=C1N(CCC3)C(=O)[C@@H](CC(=O)N1CCSCC1)C2`, the inhibition was 4.63%.
`Cc1ccc(-n2c(SCC(=O)Nc3cccc4ccccc34)nnc2-c2ccco2)cc1` was tested, and the inhibition was 0.45%.
Work on `O=C(Nc1cc(Cl)cc(Cl)c1)OCCN1CCCC12CCC(c1ccccc1)CC2` (stereo unspecified) yielded an inhibition of -0.68%.
Molecule `Cc1cc(=O)[nH]c(SCC(=O)Nc2ccc(F)cc2F)n1` has an inhibition of 0.36%.
In the case of `CCOc1ccc(NC(=O)[C@H](C)NC(=O)C2CC(=O)N(c3ccc(OC)cc3)C2)cc1` (stereo partly specified), the inhibition is reported as 9.63% (active).
With `COc1ccc(C#CCNCc2ccc(OC)cc2OC)cc1` the inhibition was 2.01%.
For `CCC1S/C(=N/N=C/c2ccco2)NC1=O` (stereo unspecified), the inhibition was 10.6% (active).
With `Cc1ccc(C23CC4CC(CC(C(=O)NCC(=O)O)(C4)C2)C3)cc1` the inhibition was 9.87% (active).
`COc1ccc(CSc2nnc(-c3cccc(C)c3)n2C)cc1` was tested, and the inhibition was 1%.
Work on `O=C(CN1CCOCC1)Nc1c(Cl)cc(Cl)cc1Cl` yielded an inhibition of 0.95%.
With `O=C(NCCCN1CCCCC1)C1CC(=O)N(CCc2ccccc2)C1` (stereo unspecified) the inhibition was 10% (active).
With `C=CCN1C(=O)[C@@H](CC(=O)NCCCCc2ccccc2)[C@]2(C(=O)OCC)CCCCC/C=C/12` the inhibition was -0.06%.
`Cn1c(=O)n(C)c2cc(NS(=O)(=O)c3ccc(F)cc3)ccc21` showed an inhibition of 0.25%.
`O=C(Nc1cccc(Cl)c1)OC1CC2CC1[C@H]1CCCCN1[C@H]2Cc1ccccc1` (stereo partly specified) was tested, and the inhibition was -19.3%.
`CCOC(=O)C1=C(C)NC2=C(C(=O)CC(C)(C)C2)C1c1ccc2c(c1)OCO2` (stereo unspecified) showed an inhibition of -75.8%.
With `CCCC(C)c1nnc(NC(=O)C2CC(=O)N(c3ccc(OCC)cc3)C2)s1` (stereo unspecified) the inhibition was 4.32%.
Work on `COc1ccnc(C(=O)N2CCC(Oc3cccnc3)CC2)c1` yielded an inhibition of 0.2%.
`N#Cc1ccccc1OC[C@@H](O)CN1CCC(C(O)(c2ccccc2)c2ccccc2)CC1` gave an inhibition of 2.31%.
`C=CCOC/C=C/C#CCN(CC=C)Cc1ccc(OC)cc1OC` showed an inhibition of 2.05%.
`Cc1cc(C)n(S(=O)(=O)c2cccc([N+](=O)[O-])c2)n1` showed an inhibition of 0.37%.
In the case of `N#C[C@]1(S(=O)(=O)c2ccccc2)C[C@@H]2ON=C(c3cccc(Br)c3)[C@@H]2C1`, the inhibition is reported as 9.78% (active).
`COc1ccc(/C=C2\CC3(OC(C)=O)CCCN2C3)cc1` (stereo unspecified) showed an inhibition of 0.44%.
In the case of `C=CC1=C(C(=O)O)N2C(=O)[C@@H](NC(=O)/C(=N\OCC(=O)O)c3csc(N)n3)[C@H]2SC1`, the inhibition is reported as 23.4% (active).
Work on `CCOc1ccccc1NC(=O)C12CC3CC(C1)CC(c1ccc(C)cc1)(C3)C2` yielded an inhibition of 0.03%.
`CN(C(=O)c1cccc(NC(=O)Cc2cccc([N+](=O)[O-])c2)c1)C1CCCCC1` gave an inhibition of 8.53%.
For `O=C(Cn1nnc2ccccc2c1=O)NCc1ccc(Cl)cc1`, the inhibition was 6.08%.
For `CCOc1ccc(Oc2c(Cl)cnn(-c3ccc(C)cc3)c2=O)cc1`, the inhibition was -4.67%.
In the case of `C=CCOc1ccc(Cl)cc1CNCCCN1CCOCC1`, the inhibition is reported as 10.7% (active).
`O=C(CNCCO)NC12CC3CC(CC(C3)C1)C2` showed an inhibition of 9.27%.
For `CC(CCN1CCC(C(O)(c2ccccc2)c2ccccc2)CC1)Oc1ccc([N+](=O)[O-])cc1Cl` (stereo unspecified), the inhibition was 6.49%.
Molecule `CC(=O)Cn1cnc2c(cnn2-c2ccccc2)c1=O` has an inhibition of 0.74%.
In the case of `CCCc1nc2oc3c(OCC)ncnc3c2c2c1COC(C)(C)C2`, the inhibition is reported as 2.49%.
In the case of `O=C(Nc1cc(F)cc(F)c1)OC1CCC12CCC(c1ccccc1)CC2` (stereo unspecified), the inhibition is reported as 0%.
`COc1ccc(N2CCN(CCNS(=O)(=O)c3ccc(Cl)s3)CC2)cc1` gave an inhibition of -2.58%.
For `O=C(NCc1ccccc1)[C@@H]1CCCN1C(=O)[C@H]1CCCN1C(=O)c1cccc(Cl)c1`, the inhibition was 0.25%.
`C[C@H]1[C@H](NC(=O)c2cccc(N(C)C)c2)CC[C@@]23CCCN2C(=O)CCC[C@@H]13` gave an inhibition of -87.5%.
For `CCOC(=O)C1CCN(C(=O)c2ccccc2N(C)S(=O)(=O)c2ccccc2)CC1`, the inhibition was 12.6% (active).
`CCOC(=O)N1CCC(c2cc(=O)n(-c3ccccc3)[nH]2)CC1` was tested, and the inhibition was 9.95% (active).
Work on `Cc1cc(NC(=O)CN2C(=O)NC(CCc3ccccc3)C2=O)no1` (stereo unspecified) yielded an inhibition of -2.53%.
Work on `C#CCCN([C@H](C(=O)OC)C(C)C)S(=O)(=O)c1ccc(F)cc1Br` yielded an inhibition of -1.82%.
`Cc1cccc(C)c1NC(=O)CN1C(=O)C(C)Oc2ccccc21` (stereo unspecified) gave an inhibition of 1.55%.
`CN1C[C@]2(C=C3CCCCC3n3c(=O)n(-c4ccccc4)c(=O)n32)N=C1NC(=O)c1ccccc1` (stereo partly specified) gave an inhibition of -0.41%.
`O=c1ccc2c(-c3ccccc3S(=O)(=O)O)c3ccc(O)c(O)c3oc-2c1O` was tested, and the inhibition was 25.2% (active).
`COc1ccnc(NC(=S)N2CCN(c3ncc(C(F)(F)F)cc3Cl)CC2)c1` was tested, and the inhibition was 4.36%.
In the case of `CCN(CC)Cc1csc2ccc(Br)cc12`, the inhibition is reported as 9.63% (active).
For `Cc1cccc(NC(=O)c2ccc3c(=O)n(CC4CCCO4)c(=S)[nH]c3c2)c1` (stereo unspecified), the inhibition was 10.2% (active).
`CN(C)/C=C(/C(=O)c1ccc(F)cc1)S(=O)(=O)c1ccc(F)cc1` was tested, and the inhibition was -0.23%.
For `O=C(CSc1nc2ccccc2s1)N=Nc1c(O)[nH]c2ccccc12`, the inhibition was -0.8%.
With `O=C(CSc1nc2ccccc2n1Cc1ccccc1Cl)N/N=C\c1c[nH]c2ccccc12` the inhibition was 1.37%.
With `NC1=NN(c2cccc(C(=O)O)c2)C(=O)C1` the inhibition was 18.9% (active).
In the case of `CC(=O)N1CCCN(C2=Nc3ccccc3Sc3ccccc32)CC1`, the inhibition is reported as 0.02%.
